Data taken from PubChem BioAssay (NCI).
This is part of a sample that, as a whole, favours compounds with a hit. Of some 79,000 tested, about 15% had one in any assay. The source made the active and inactive calls. No stated cut-off is given here; in the data, active means growth inhibition above about 70%; inactive means the rest.

Assays:
[1] = NCI Yeast Anticancer Drug Screen. Data for the rad52 strain (AID 147);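 further: 0% = growth of vehicle-treated control cultures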; conditions: S. cerevisiae rad52 mutant growth inhibition, hits give high values
Method in brief: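 Here a repair-compromised yeast strain receives each compound; its growth is then quantified and normalised to vehicle-only controls.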

[2] = NCI Yeast Anticancer Drug Screen. Data for the wt1 strain (AID 149);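 further: 0% = growth of vehicle-treated wt1 cultures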; conditions: S. cerevisiae wt1 strain (SPY 50644) growth inhibition, hits give high values
Method in brief: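 Compounds are added to wt1 yeast cultures. Growth is then measured. Inhibition is expressed relative to vehicle-treated controls.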

[3] = NCI Yeast Anticancer Drug Screen. Data for the rad50EPP+ strain (AID 151);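 further: 0% = growth of vehicle-treated control cultures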; conditions: S. cerevisiae rad50 mutant strain, hits give high values
Method in brief: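 Read-out is yeast growth inhibition relative to vehicle; cells used were the rad50EPP+ strain.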

[4] = NCI Yeast Anticancer Drug Screen. Data for the mgt1 strain (AID 153); conditions: S. cerevisiae mgt1 mutant growth inhibition, hits give high values
Method in brief: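 Measured: inhibition of mgt1 yeast growth by compound, normalized to vehicle-treated cultures.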

[5] = NCI Yeast Anticancer Drug Screen. Data for the rad50 strain (AID 155);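 further: 0% = growth of vehicle-only cultures of the same strain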; conditions: S. cerevisiae rad50 strain growth inhibition, hits give high values
Method in brief: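 Inhibition values express reduced yeast growth in compound-treated cultures relative to vehicle-treated controls.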

[6] = NCI Yeast Anticancer Drug Screen. Data for the mec2-1 strain (AID 157); conditions: S. cerevisiae mec2-1 strain, hits give high values
Method in brief: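 Using mec2-1 yeast: add compound, measure growth, express inhibition versus vehicle-treated cultures.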

[7] = NCI Yeast Anticancer Drug Screen. Data for the rad14 strain (AID 159);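 further: 0% = growth of vehicle-treated control cultures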; conditions: S. cerevisiae rad14 strain growth inhibition, hits give high values
Method in brief: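 A mutant yeast strain defective in DNA damage repair is treated with compound; inhibition of its growth is scored against untreated, vehicle-exposed cultures.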

[8] = NCI Yeast Anticancer Drug Screen. Data for the sgs1 mgt1 strain (AID 161);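 further: 0% = growth of cultures given vehicle only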; conditions: S. cerevisiae sgs1 mgt1 strain, hits give high values
Method in brief: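 Percent growth inhibition was derived by comparing compound-exposed mutant yeast with vehicle-exposed cultures. The strain carries alterations in DNA damage repair.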

[9] = NCI Yeast Anticancer Drug Screen. Data for the CLN2oe strain (AID 163);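 further: 0% = growth of vehicle-only control cultures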; conditions: S. cerevisiae CLN2oe strain, hits give high values
Method in brief: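 Whole-cell yeast growth assay. A strain engineered for altered cell-cycle control received compound, and inhibition relative to vehicle-treated cultures was recorded.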

[10] = NCI Yeast Anticancer Drug Screen. Data for the cln2 rad14 strain (AID 165);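 further: 0% = growth equal to vehicle treated cultures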; conditions: S. cerevisiae cln2 rad14 strain, hits give high values
Method in brief: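 Yeast strain cln2 rad14, bearing defects in cell cycle control and DNA repair, serves as the test system; values reflect growth inhibition compared with vehicle.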

[11] = NCI Yeast Anticancer Drug Screen. Data for the bub3 strain (AID 167); conditions: S. cerevisiae bub3 mutant strain, hits give high values
Method in brief: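 Steps: expose the mutant yeast strain to compound; grow alongside vehicle-treated cultures; measure growth; express inhibition against the vehicle cultures.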

[12] = NCI Yeast Anticancer Drug Screen. Data for the wt2 strain (AID 169);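 further: 0% = growth of vehicle-treated yeast cultures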; conditions: S. cerevisiae wt2 strain growth inhibition, hits give high values
Method in brief: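 Treated yeast vs. vehicle-treated yeast: growth inhibition determined.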

[13] = NCI Yeast Anticancer Drug Screen. Data for the mlh1 strain (AID 171);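 further: 0% = growth of vehicle-treated control cultures of the same strain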; conditions: S. cerevisiae mlh1 strain growth inhibition, hits give high values
Method in brief: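 A yeast strain with a defined genetic lesion serves as the test organism. Cultures receive compound or vehicle, and growth is measured.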

[14] = NCI Yeast Anticancer Drug Screen. Data for the sgs1 strain (AID 173);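 further: 0% = growth of vehicle-only control cultures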; conditions: S. cerevisiae sgs1 mutant, hits give high values
Method in brief: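 A genetically defined yeast mutant is incubated with the test compound, and its growth is compared to that of the same strain given vehicle.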

[15] = NCI Yeast Anticancer Drug Screen. Data for the mlh1 rad18 strain (AID 175); conditions: S. cerevisiae mlh1 rad18 strain growth inhibition, hits give high values
Method in brief: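 Steps: expose repair-defective yeast to compound; measure growth; express inhibition against vehicle-treated controls.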

[16] = at 5.0 µM (retest, dose inferred, filed as 0.5)
[17] = at 50.0 µM (retest, dose inferred, filed as 5.0)

Measured: growth inhibition

CCc1cccc(C(C)C)c1NC1=C([n+]2ccc(C)cc2)C(=O)c2ccccc2C1=O
active: [1]; at 100.0 µM 83% | [5]; [17] 87% | [5]; at 50.0 µM 89.1% | [5]; at 100.0 µM 81%
inactive: [1]; at 1.2 µM 2% | [1]; at 3.7 µM 5% | [1]; at 11.0 µM 12% | [1]; at 33.0 µM 42% | [2]; at 1.2 µM -2% | [2]; at 3.7 µM -2% | [2]; at 11.0 µM -4% | [2]; at 33.0 µM -3% | [2]; at 100.0 µM 6% | [3]; at 1.2 µM 0% | [3]; at 3.7 µM 7% | [3]; at 11.0 µM 17% | [3]; at 33.0 µM 31% | [3]; at 100.0 µM 38% | [4]; at 1.2 µM 0% | [4]; at 3.7 µM -1% | [4]; at 11.0 µM -1% | [4]; at 33.0 µM 4% | [4]; at 100.0 µM 11% | [5]; at 1.2 µM -2% | [5]; at 3.7 µM 0% | [5]; [16] 37% | [5]; at 11.0 µM 25% | [5]; at 33.0 µM 63% | [6]; at 1.2 µM -1% | [6]; at 3.7 µM -3% | [6]; [16] 10% | [6]; at 11.0 µM 11% | [6]; at 33.0 µM 1% | [6]; [17] 65% | [6]; at 50.0 µM 63.1% | [6]; at 100.0 µM 17% | [7]; at 1.2 µM -1% | [7]; at 3.7 µM 4% | [7]; at 11.0 µM 4% | [7]; at 33.0 µM 5% | [7]; at 100.0 µM 21% | [8]; [16] -3% | [8]; [17] 36% | [8]; at 50.0 µM 41.2% | [9]; at 1.2 µM -3% | [9]; at 3.7 µM -2% | [9]; at 11.0 µM 1% | [9]; at 33.0 µM -2% | [9]; at 100.0 µM 11% | [10]; [16] -6% | [10]; [17] 32% | [10]; at 50.0 µM 12.7% | [11]; at 1.2 µM -8% | [11]; at 3.7 µM -4% | [11]; [16] 5% | [11]; at 11.0 µM 1% | [11]; at 33.0 µM 5% | [11]; [17] 61% | [11]; at 50.0 µM 41.5% | [11]; at 100.0 µM 25% | [12]; at 1.2 µM -2% | [12]; at 3.7 µM -2% | [12]; at 11.0 µM -2% | [12]; at 33.0 µM 1% | [12]; at 100.0 µM 6% | [13]; at 1.2 µM -4% | [13]; at 3.7 µM -6% | [13]; at 11.0 µM -4% | [13]; at 33.0 µM 2% | [13]; at 100.0 µM 9% | [14]; at 1.2 µM -3% | [14]; at 3.7 µM -3% | [14]; at 11.0 µM -2% | [14]; at 33.0 µM -2% | [14]; at 100.0 µM 18% | [15]; [16] -4% | [15]; [17] 24% | [15]; at 50.0 µM 61.5%
